In PubChem BioAssay (NCATS):
Records with an inconclusive call do not appear. The source made the active and inactive calls. Unless noted, calls come from the whole dose curve; as a rule, active = well fitted curve in the direction sought with a large enough effect; inconclusive = small, poorly fitted or top-dose-only effect, or another doubt; inactive = no such curve, though single readings can be large; an effect the other way counts as inactive or inconclusive.

Tests used:
[1] = Confirmation and Secondary Assay for Modulators of Hemoglobin Beta Chain Splicing at IVS2 654 locus (AID 910);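 note: HeLa cells stably carrying EGFP split by mutant beta-globin IVS2-654 intron; per-well total GFP intensity by laser scanning cytometry after 2-day treatment; % of control where 0% means no effect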
In short: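 Readout: per-well total peak green fluorescence (488 nm ex, 500–520 nm em) from objects 5–250 µm, reflecting correct splicing of an EGFP-654 reporter. Compounds were applied for 2 days at 37 °C to overnight-plated HeLa EGFP-654 cells; controls were DMSO and 500 nM IVS2-654 PNA.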

[2] = Confirmation and Secondary Assay for Modulators of Hemoglobin Beta Chain Splicing at IVS2 705 locus (AID 930);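 note: HeLa cells stably expressing the EGFP-705 splicing reporter; GFP fluorescence per well restored by corrected splicing of the IVS2-705 intron in EGFP; % of control where 0% means no effect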
In short: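 Stable HeLa line with EGFP disrupted by mutant beta-globin intron 2 (705). Overnight attachment, then 2 days of compound at 37C, 5% CO2. Signal: peak GFP intensity summed over objects 5-250 µm.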

[3] = qHTS Assay for Lipid Storage Modulators (AID 1519; calls by dose curve; for activity change, negative = inhibition: % is set by controls: 0 for no effect and ±100 for the full control effect); details: Drosophila S3 cells, BODIPY lipid droplet/cell ratio, laser cytometry, cells loaded with oleic acid
In short: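 Cells seeded at 5,000 per well were treated with compounds over a concentration series and loaded with oleic acid (400 uM, as added). Lipid droplet fluorescence (488 nm excitation, 500-530 nm channel) was read by laser-scanning cytometry and normalized to 20 uM Triacsin C.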

Furin (Homo sapiens) = Furin (Homo sapiens) (UniProt P09958); test: Furin counterscreen qHTS for Zika virus inhibitors (AID 1347149);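 note: purified recombinant full-length human furin enzyme at 5 nM; fluorescence gain from furin cutting a BOC-RVRR-AMC peptide substrate over 15 min; top concentration of the series differs between compounds; plate controls were no-inhibitor control for no effect and no-enzyme control for full effect; nearly all actives have a fitted effect of over 70% in size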
In short: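 Counterscreen measures cleavage of 2 microM BOC-RVRR-AMC, below its ~15 microM Km, by 5 nM full-length human furin at pH 7.0 after a 15-min compound preincubation. Inhibition derives from the 15-min fluorescence increase at 37C.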

[4] = Confirmatory screen GU Rhodamine qHTS for Zika virus inhibitors qHTS (AID 1347157); note: potency is the fitted concentration of half-maximal effect; nearly all actives have a fitted effect of over 70% in size
In short: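 A qHTS format was used, with compound concentrations ranging up to 114 microM. Each compound was preincubated with 25 nM NS2B-NS3 protease, and the substrate was then added at 1.5 microM. Curves were fitted with a 4-parameter Hill model.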

[5] = ZIKV-mCherry secondary qHTS for Zika virus inhibitors (AID 1347158); note: top concentration of the series differs between compounds
In short: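 This orthogonal imaging screen measured ZIKV-mCherry infection of Vero cells exposed to compound, MOI 1, 48-72 h. Percent infection came from segmented nuclei scored mCherry-positive above 3 SD of negative controls.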

[6] = tested on: Zika virus NS2B-NS3 protease (linked construct); test: Primary screen NINDS Rhodamine qHTS for Zika virus inhibitors (AID 1347160); note: potency is the fitted concentration of half-maximal effect; nearly all actives have a fitted effect of over 55% in size
In short: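 Aprotinin served as in-plate control. Conditions: 25 nM linked NS2B-NS3, pH 8.0 Tris buffer, titrated compounds, 15 min preincubation and 15 min reaction with 1.5 microM Rhod110 substrate at room temperature.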

[7] = Confirmatory screen NINDS Rhodamine qHTS for Zika virus inhibitors (AID 1347161); note: potency is the fitted concentration of half-maximal effect; nearly all actives have a fitted effect of over 60% in size
In short: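 qHTS dose-response: 25 nM linked protease, pH 8.0 Tris/Tween buffer, cpd titration, 15 min RT preinc, 1.5 microM Rhod110 peptide, 15 min reaction (~15% conversion), Ex480/Em540; 4-parameter Hill fit.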

[8] = tested on: Zika virus NS2B-NS3 protease (linked); test: 384 well plate NINDS AMC confirmatory qHTS for Zika virus inhibitors (AID 1347163); note: potency is the fitted concentration of half-maximal effect; nearly all actives have a fitted effect of over 50% in size
In short: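 Enzyme (5, 30 or 60 nM final) first met test compounds for ~15 min. The AMC-tagged peptide Ac-VKTGKR-AMC followed at 30 microM. Fluorescence was then recorded at 25 min and scaled against no-enzyme and no-inhibitor wells.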

[9] = tested on: Zika virus NS2B-NS3 protease (linked construct); test: 384 well plate NINDS Rhodamine confirmatory qHTS for Zika virus inhibitors (AID 1347164);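 note: fluorescence from protease cleavage of Ac-LKRR-rhodamine 110 substrate; potency is the fitted concentration of half-maximal effect; nearly all actives have a fitted effect of over 65% in size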
In short: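 Linked NS2B-NS3 protease (final 5, 30 or 60 nM) preincubated ~15 minutes with compounds, then 10 microM Ac-LKRR-Rhodamine 110 added. Fluorescence (485/538 nm) read after 25 minutes at room temperature, normalized to no-enzyme and no-inhibitor controls.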

[10] = OV-KATE Cancer Cell Toxicity qHTS against the NCATS CANVASS Library (AID 1347345); note: % is set by controls: 0 for no effect and ±100 for the full control effect
In short: (§1)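 Per well, 1000 cells; exposure 72 h with compound at 11 final concentrations; readout CellTiter-Glo luminescence.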

[11] = HPAF-II Cancer Cell Toxicity qHTS against the NCATS CANVASS Library (AID 1347346); note: % is set by controls: 0 for no effect and ±100 for the full control effect; nearly all actives have a fitted effect of over 55% in size
In short: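 Using 1000 HPAF-II cells per well, we titrated compounds over 11 concentrations for 72 h at 37 degrees C/5% CO2, with bortezomib as control. Cell survival was quantified by CellTiter-Glo luminescence.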

[12] = OV-SAHO Cancer Cell Toxicity qHTS against the NCATS CANVASS Library (AID 1347348); note: % is set by controls: 0 for no effect and ±100 for the full control effect; nearly all actives have a fitted effect of over 55% in size
In short: as §1

[13] = Panc-1005 Cancer Cell Toxicity qHTS against the NCATS CANVASS Library (AID 1347349); note: potency is the fitted concentration of half-maximal effect; nearly all actives have a fitted effect of over 60% in size
In short: as §1

[14] = A2780 Cisplatin Sensitive Ovarian Cancer Cell Toxicity qHTS against the NCATS CANVASS Library (AID 1347353); note: % is set by controls: 0 for no effect and ±100 for the full control effect; nearly all actives have a fitted effect of over 60% in size
In short: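 Quantitative HTS format: eleven compound concentrations applied to pre-seeded cells, 72 h incubation at 37 °C, then ATP detection by luminescence.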

[15] = UWB1.289-WTBRCA1 Cancer Cell Toxicity qHTS against the NCATS CANVASS Library (AID 1347354); note: % is set by controls: 0 for no effect and ±100 for the full control effect
In short: (§2)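 Using an ATP-based luminescent reagent after three days of treatment, toxicity is scored across an eleven-concentration range in wells holding 1000 cells each.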

[16] = HEK-293 Cancer Cell Toxicity qHTS against the NCATS CANVASS Library (AID 1347355); note: % is set by controls: 0 for no effect and ±100 for the full control effect; nearly all actives have a fitted effect of over 65% in size
In short: as §2

[17] = HPAF-II 24hr Apoptosis Induction qHTS against the NCATS CANVASS Library (AID 1347356); note: 0% is about no effect
In short: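 Using an 11-point qHTS format, HPAF-II cells in DMEM/10% FBS received compounds for 24 h; doxorubicin titration as control. Caspase-3/7 activity quantified by DEVD-luciferase luminescence.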

[18] = HEK293 18hr Apoptosis Induction qHTS against the NCATS CANVASS Library (AID 1347357); note: 0% is about no effect
In short: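 HEK293 cells (500/well, DMEM + 10% FBS) treated with an 11-point series for 18 h at 37 degrees C. Caspase-3/7 activity read by Caspase-Glo luminescence after 15 min at room temperature.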

[19] = HPAF-II 12hr Apoptosis Induction qHTS against the NCATS CANVASS Library (AID 1347358); note: 0% is about no effect
In short: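 Twelve-hour compound exposure of HPAF-II cells in DMEM with 10% FBS, then luminescent Caspase-Glo 3/7 detection after 15 min at room temperature; doxorubicin control.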

[20] = HEK293 24hr Apoptosis Induction qHTS against the NCATS CANVASS Library (AID 1347359); note: 0% is about no effect
In short: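 Caspase-3/7 activation measured as luminescence from the DEVD-based Caspase-Glo reagent, 15 min at room temperature, following 24-hour compound treatment of HEK293 cells.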

Furin (Homo sapiens), sequence (P09958 whole entry, looked up): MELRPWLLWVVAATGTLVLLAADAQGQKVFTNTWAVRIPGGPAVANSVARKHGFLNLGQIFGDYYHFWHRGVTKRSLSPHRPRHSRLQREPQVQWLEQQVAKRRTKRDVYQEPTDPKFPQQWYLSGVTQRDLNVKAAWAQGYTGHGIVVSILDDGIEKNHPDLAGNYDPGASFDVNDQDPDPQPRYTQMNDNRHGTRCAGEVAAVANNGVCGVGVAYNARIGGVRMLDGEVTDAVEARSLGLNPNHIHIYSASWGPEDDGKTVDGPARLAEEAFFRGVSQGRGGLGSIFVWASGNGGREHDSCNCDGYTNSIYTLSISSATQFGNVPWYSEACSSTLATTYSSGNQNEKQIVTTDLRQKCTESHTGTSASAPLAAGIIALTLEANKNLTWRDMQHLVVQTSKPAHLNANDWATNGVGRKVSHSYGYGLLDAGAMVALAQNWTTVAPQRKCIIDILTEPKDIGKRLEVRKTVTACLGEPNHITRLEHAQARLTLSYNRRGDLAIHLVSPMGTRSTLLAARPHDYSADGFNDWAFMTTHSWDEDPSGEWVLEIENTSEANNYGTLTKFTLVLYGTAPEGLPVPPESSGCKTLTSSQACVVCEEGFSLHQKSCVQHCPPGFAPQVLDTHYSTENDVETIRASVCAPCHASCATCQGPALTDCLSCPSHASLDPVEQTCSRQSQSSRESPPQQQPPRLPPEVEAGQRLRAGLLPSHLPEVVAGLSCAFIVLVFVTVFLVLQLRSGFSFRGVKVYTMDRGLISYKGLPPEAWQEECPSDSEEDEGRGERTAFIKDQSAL

O=C(OC1Cc2c(O)cc(O)cc2OC1c1cc(O)c(O)c(O)c1)c1cc(O)c(O)c(O)c1 (stereo not drawn)
active: Potency [4] 7.94 µM | Potency [6] 1.56 µM | Potency [7] 7.94 µM | Potency [8] 15.8 µM | Potency [9] 89.1 µM | Potency [13] 18.8 µM
1.63%: max response ([3]; measured here: cell count channel max response)
13.6%: max response ([3]; measured here: lipid channel max response)
inactive: outcome [1] | outcome [2] | activity change, negative = inhibition ([3]; at 57.5 µM (top of the series)) 7.9% | Potency (Furin (Homo sapiens)) | Potency [5] | Potency [10] | Potency [11] | Potency [12] | Potency [14] | Potency [15] | Potency [16] | outcome [17] | Potency [18] | Potency [19] | Potency [20]
